# An excerpt weighted towards active compounds, which were near 8.1% of everything screened.
# NOMO-1 viab: STK33 inhibitor candidate reducing NOMO-1 cell viability. NOMO-1 AML viability, CellTiter-Glo luminescence, 72 h. inhibition, % (test concentration not listed). 37,000 tested, 7.5% active. AID 2330; in the data active means inhibition above about 80%
# PD-1 reverse act: reversal of PD-1 mediated T-cell inhibition; primary human CD4 T cells, PD-L1 beads, CellTiter-Glo 96 h; activation, % (no concentration beside the values); 29,000 tested, under 10 active; AID 2316; call rule not given here;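 further: 0% = median vehicle wells and 100% = positive control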
# MITF inh: blocks MITF activity; TRPM1 promoter luciferase, luminescence, 24 h; 37,000 tested, 0.28% active; inhibition, % (test concentration not listed); in the data active means inhibition above about 85%;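 further: human melanocyte line stably carrying TRPM1 promoter luciferase reporter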
# Shh pathway inh: blocks Sonic Hedgehog signaling; Shh-LIGHT2 Gli-luciferase reporter, 30 h; inhibition, % (concentration not given with the values); 22,000 tested, 2.1% active; AID 2313;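 active means mean inhibition across valid replicates above about 65%, limit read from the data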;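 further: pathway switched on by Shh-conditioned medium diluted 1 in 25 in low serum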
# * = called active by the depositor; u = inconclusive; x = no result given.
SMILES,NOMO-1 viab,PD-1 reverse act,MITF inh,Shh pathway inh
COc1ccc(OCC(=O)Nc2sc(C)c(C)c2C(N)=O)cc1,26.6,3.8,-6.2,x
C[C@H](CO)N1C[C@H](C)[C@@H](CN(C)Cc2ccc(-c3ccccc3)cc2)Oc2ccc(NC(=O)Nc3ccc4c(c3)OCO4)cc2C1=O,120.3*,-0.2,-7.2,-7.2
CC(=O)Oc1ccc2occ(C(=O)c3ccc(Br)s3)c2c1,41.3,-1.1,-21.9,-27.2
OC(Cc1ccccc1)(c1ccccc1)c1ccccc1N=Cc1ccc2c(c1)OCO2 (centres undefined),90.5*,0.3,14.5,14.7
Cc1sc(NC(=O)COc2ccccc2C(C)C)c(C(N)=O)c1C,37.1,-3.0,15.4,x
C(=N\n1cnnc1)/c1ccco1,8.7,-0.8,-9.0,-14.3
C[C@H]1CN([C@@H](C)CO)C(=O)c2cccc(NS(=O)(=O)c3ccc(F)cc3)c2O[C@@H]1CN(C)Cc1ccc(C(=O)Nc2ccccc2N)cc1,94.0*,0.6,27.1,x
C[C@H](CO)N1C[C@H](C)[C@H](CN(C)Cc2ccc(C(F)(F)F)cc2)Oc2ccc(NC(=O)Nc3ccc(F)cc3)cc2CC1=O,113.2*,-3.2,17.5,-14.4
COC1OC(OC)C(O)(CC[C@@]2(O)[C@H](C)C[C@@H](O)C3[C@@](C)(CO)CCC[C@]32C)C1O (some centres undefined),81.7*,-0.1,-37.5,5.2
Cc1ccc(C(=O)c2coc3ccc(O)cc23)o1,41.5,-2.0,26.1,-29.6
COc1cc(Cl)c(C)cc1NC(=O)CSc1nnc(-c2ccncc2)n1C,-12.0,x,-10.3,x
C[C@@H]1CN([C@H](C)CO)C(=O)Cc2cc(NS(=O)(=O)c3ccc(F)cc3)ccc2O[C@@H]1CN(C)Cc1ccc(C(F)(F)F)cc1,111.0*,-6.1,2.7,u
Cc1oc(-c2ccc3c(c2)OCCO3)cc1C(=O)NCC(=O)O,1.9,0.2,86.4*,x
Cc1cc(C)c2c(/N=N/N3CCCCCC3)[nH]nc2n1,16.9,0.1,-35.4,x
C[C@H](CO)N1C[C@H](C)[C@@H](CN(C)C(=O)Nc2ccc(C(F)(F)F)cc2)Oc2ccc(NC(=O)Nc3ccc(F)cc3)cc2C1=O,19.3,-1.7,16.1,-18.3
C[C@@H]1CCCCO[C@H](CN(C)Cc2ccc3c(c2)OCO3)[C@@H](C)CN([C@H](C)CO)C(=O)c2cc(NC(=O)Nc3ccc4c(c3)OCO4)ccc2O1,32.5,x,-4.4,x
Cc1nc(SCC(=O)Nc2cc(C(F)(F)F)ccc2Cl)nc2c1CCCC2,5.8,x,21.0,x
COc1ccc(Oc2c(C(F)(F)F)oc3cc(OCC(=O)Nc4ccccc4F)ccc3c2=O)cc1,95.8*,-7.0,46.9,x
C[C@@H]1CN([C@@H](C)CO)C(=O)c2cccc(NS(=O)(=O)c3ccc(F)cc3)c2O[C@@H]1CN(C)Cc1ccc(C(=O)Nc2ccccc2N)cc1,128.7*,0.6,14.6,x
Cc1c(C)c(C)c(CN2C(=O)c3ccccc3C2=O)c(C)c1C,18.4,-3.7,-6.3,19.9
O=C(/C=C/S(=O)(=O)c1ccc(Cl)cc1)c1ccc(F)cc1,120.4*,-58.1,9.6,38.8
C[C@H](CO)N1C[C@H](C)[C@H](CN(C)S(=O)(=O)c2ccc(Cl)cc2)Oc2ccc(NC(=O)Nc3ccccc3)cc2CC1=O,110.6*,x,20.4,34.2
C[C@@H]1CN([C@H](C)CO)C(=O)c2cc(NC(=O)Nc3ccc(C(F)(F)F)cc3)ccc2O[C@H]1CN(C)C(=O)Nc1ccc(C(F)(F)F)cc1,108.6*,-3.8,23.7,3.0
C[C@@H]1CN([C@@H](C)CO)C(=O)Cc2cc(NC(=O)Cc3ccccc3)ccc2O[C@@H]1CN(C)Cc1ccc(C(=O)Nc2ccccc2N)cc1,95.8*,-1.9,11.8,x
O=C(COc1cccc2ccccc12)Nc1cccc(C(=O)O)c1,1.9,1.5,1.9,x
SMILES,NOMO-1 viab,PD-1 reverse act,MITF inh,Shh pathway inh
COc1ccc(NC(=O)Nc2cccc3c2O[C@@H](CN(C)S(=O)(=O)c2ccc(F)cc2)[C@@H](C)CN([C@H](C)CO)C3=O)cc1,-7.6,0.8,-7.2,-31.4
CC(Oc1ccc(Cl)cc1Cl)C(=O)NC(=S)Nc1sc2c(c1C#N)CCCC2 (centres undefined),41.6,x,29.4,x
Cc1cc(C)c(NC(=O)CN(C)S(=O)(=O)c2ccc(Br)cc2)c(C)c1,50.5,-2.6,4.3,x
Cc1ccccc1NC(=O)CCCC(=O)O,-13.5,1.6,-21.5,x
COc1cccc2cc(C(=O)C3C(=O)C(=O)N(CCCN4CCOCC4)C3c3cccnc3)oc12 (centres undefined),47.5,0.5,5.5,x
C[C@H]1CN([C@@H](C)CO)C(=O)Cc2cc(NC(=O)Nc3ccccc3)ccc2O[C@H]1CN(C)Cc1ccc(C(=O)Nc2ccccc2N)cc1,139.4*,-3.9,29.1,x
C[C@H]1CN([C@@H](C)CO)C(=O)c2cccc(NS(=O)(=O)c3ccc(F)cc3)c2O[C@H]1CN(C)Cc1ccc(C(=O)Nc2ccccc2N)cc1,113.8*,1.5,33.2,x
